High-throughput results as filed in PubChem.
DNA Pol III inh = blocks replication by bacterial DNA polymerase III holoenzyme. reconstituted DNA polymerase III holoenzyme replication, biochemical. Potency, µM (series often up to 57.1 µM), for the others: at the highest dose activity change, negative = inhibition. 71,000 tested, 0.25% active. AID 603; further: potency means the concentration at half of the fitted maximal effect; on the % scale 0 is the no-effect control and ±100 the full control effect
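Reconstituted *E. coli* holoenzyme (0.35 nM Pol III, 1 nM beta, 154 nM SSB, 2 nM primase) was preincubated with compound for 15 min at RT. Synthesis on 1.4 nM ssM13Gori ran 35 min, then was stopped with PicoGreen/EDTA and read as dsDNA fluorescence.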
BRCT PPI green = blocks human BRCA1 BRCT binding to phosphopeptide, green readout; P38398; AID 875; 75,000 tested, 0.05% active; BRCA1 BRCT-phosphopeptide binding, green fluorescence polarization; Potency, µM (doses to about 76.9 µM), for the others: at the highest dose activity change, negative = inhibition, usual class: inhibitors;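 further: potency means the concentration at half of the fitted maximal effect; plate controls were peptide without protein for full effect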
Target sequence (P38398 whole entry, looked up): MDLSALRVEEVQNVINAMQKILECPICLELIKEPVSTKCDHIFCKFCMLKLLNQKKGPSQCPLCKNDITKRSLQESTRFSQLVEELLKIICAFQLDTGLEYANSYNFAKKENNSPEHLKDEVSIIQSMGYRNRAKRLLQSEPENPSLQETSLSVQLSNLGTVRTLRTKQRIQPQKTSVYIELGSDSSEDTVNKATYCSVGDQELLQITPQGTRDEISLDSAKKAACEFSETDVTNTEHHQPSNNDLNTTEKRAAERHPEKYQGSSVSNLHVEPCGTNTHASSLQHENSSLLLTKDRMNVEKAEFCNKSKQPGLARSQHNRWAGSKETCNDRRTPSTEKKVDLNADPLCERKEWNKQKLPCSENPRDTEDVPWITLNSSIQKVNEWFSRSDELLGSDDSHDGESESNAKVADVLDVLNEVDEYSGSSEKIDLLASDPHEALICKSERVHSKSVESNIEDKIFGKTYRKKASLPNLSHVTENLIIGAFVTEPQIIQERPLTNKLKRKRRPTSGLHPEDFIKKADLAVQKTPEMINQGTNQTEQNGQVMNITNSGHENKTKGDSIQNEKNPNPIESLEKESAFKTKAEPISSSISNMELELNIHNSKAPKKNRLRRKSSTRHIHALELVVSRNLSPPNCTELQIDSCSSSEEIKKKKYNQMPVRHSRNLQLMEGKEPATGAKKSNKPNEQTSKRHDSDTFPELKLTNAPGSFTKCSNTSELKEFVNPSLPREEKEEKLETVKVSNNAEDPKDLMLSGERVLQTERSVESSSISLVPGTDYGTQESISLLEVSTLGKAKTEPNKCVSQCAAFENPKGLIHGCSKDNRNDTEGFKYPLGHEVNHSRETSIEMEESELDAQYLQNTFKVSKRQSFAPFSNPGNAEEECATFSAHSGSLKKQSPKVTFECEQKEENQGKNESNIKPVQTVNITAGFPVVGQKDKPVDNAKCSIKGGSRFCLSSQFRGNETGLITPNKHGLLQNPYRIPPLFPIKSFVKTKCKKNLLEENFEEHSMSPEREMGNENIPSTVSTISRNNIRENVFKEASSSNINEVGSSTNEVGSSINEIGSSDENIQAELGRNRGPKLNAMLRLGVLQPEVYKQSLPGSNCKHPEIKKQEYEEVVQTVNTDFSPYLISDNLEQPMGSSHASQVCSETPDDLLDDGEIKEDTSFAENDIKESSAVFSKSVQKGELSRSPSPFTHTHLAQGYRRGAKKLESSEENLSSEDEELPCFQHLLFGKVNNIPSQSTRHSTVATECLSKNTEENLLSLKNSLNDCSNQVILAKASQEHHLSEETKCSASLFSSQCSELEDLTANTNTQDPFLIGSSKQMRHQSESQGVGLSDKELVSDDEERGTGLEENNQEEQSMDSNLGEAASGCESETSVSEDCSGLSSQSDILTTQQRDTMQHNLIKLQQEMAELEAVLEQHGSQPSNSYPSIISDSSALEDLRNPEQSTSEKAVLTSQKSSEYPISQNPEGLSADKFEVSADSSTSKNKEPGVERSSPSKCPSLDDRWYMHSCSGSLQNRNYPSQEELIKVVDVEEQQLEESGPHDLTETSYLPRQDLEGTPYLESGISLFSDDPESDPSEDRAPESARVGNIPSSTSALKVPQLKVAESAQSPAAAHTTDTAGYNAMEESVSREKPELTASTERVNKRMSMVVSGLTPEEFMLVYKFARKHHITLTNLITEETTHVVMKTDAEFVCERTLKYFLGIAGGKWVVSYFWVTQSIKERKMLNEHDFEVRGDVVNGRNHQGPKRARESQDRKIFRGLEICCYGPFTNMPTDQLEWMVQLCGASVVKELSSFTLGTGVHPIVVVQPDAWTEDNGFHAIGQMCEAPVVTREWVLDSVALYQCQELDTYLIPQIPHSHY
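Fluorescence polarization: His-tagged BRCT (~35 kDa BRCA1 C-terminus, 250 nM) bound to 100 nM fluorescein-labeled phosphorylated 10-aa BACH1 peptide, pH 7.3 phosphate buffer with DTT and Tween 20. Compounds incubated 12 min at room temperature; inhibition read as lowered polarization.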
YjeE inh = displaces an ADP probe from E. coli YjeE (TsaE). 71,000 tested, 0.05% active. purified YjeE enzyme, qHTS inhibition assay. Potency, µM
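Fluorescence polarization of a BODIPY Texas Red–ADP probe (2 uM) bound to purified YjeE (10 uM) was read after 15 min room-temperature incubation with compounds. Loss of polarization marks inhibitors; ADP serves as titrated control.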
ERK AVP inh = inhibitors of vasopressin-stimulated ERK signaling pathway; HEK293-V1b, vasopressin-stimulated pERK AlphaScreen; Potency, µM (highest dose often 57.5 µM), without a hit: at the highest dose activity, negative = inhibition, actives largely listed as inhibitors; 72,000 tested, 0.99% active; AID 995; further: potency means the concentration at half of the fitted maximal effect; on the % scale 0 is the no-effect control and ±100 the full control effect; nearly all actives have a fitted effect of over 55% in size
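HEK293 cells stably expressing V1b receptor, seeded overnight in 1% FBS, were treated with compounds for 30 min at 37C, then stimulated 5 min with 25 nM vasopressin; phospho-ERK read by AlphaScreen SureFire after lysis.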
ALOX15 inhib = inhibitors of human 15-lipoxygenase (ALOX15) | P16050 | purified 15hLO-1, xylenol orange hydroperoxide absorbance | Potency, µM (series often up to 57.1 µM), for the others: top-dose activity change, negative = inhibition, most hits filed as inhibitors | 74,000 tested, 1.4% active | AID 887; further: potency means the concentration at half of the fitted maximal effect; on the % scale 0 is the no-effect control and ±100 the full control effect; nearly all actives have a fitted effect of over 55% in size
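Quantitative HTS in 25 mM Hepes pH 7.5 containing 0.01% Triton X-100: human 15hLO-1 at 40 nM, arachidonic acid at 50 uM, 6 min turnover. Product quantified via ferrous oxidation/xylenol orange, 573:405 nm absorbance ratio.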
BRCT inh red = inhibitors of human BRCA1 BRCT-phosphoprotein interaction (red fluorophore). 75,000 tested, 0.03% active. BRCT-phosphopeptide binding, red fluorescence polarization. Potency, µM (doses to about 76.9 µM), for inactives: at the highest dose activity change, negative = inhibition, usual class: inhibitors; further: on the % scale 0 is the no-effect control and ±100 the full control effect
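Fluorescence polarization: 100 nM His-tagged BRCA1 BRCT with 100 nM TAMRA-labelled phospho-BACH1 decapeptide, phosphate buffer pH 7.3 with 150 mM NaCl, DTT, 0.01% Tween 20; 12 min RT. Binding inhibition seen as FP decrease.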
The depositor's hits bear a star; i = inactive; u = inconclusive; x = no result given; ! = not active in a repeat; [ ] = another dose, or the depositor's remark. Only some compounds are listed: those with a hit (about 2.4% of all), similar ones and a draw of the others. The call rests on the fitted dose curve; in most records, active means well fitted curve in the direction sought with a large enough effect; inconclusive means small, poorly fitted or top-dose-only effect, or another doubt; inactive means no such curve, though single readings can be large; an effect the other way counts as inactive or inconclusive.

SMILES | DNA Pol III inh | BRCT PPI green | YjeE inh | ERK AVP inh | ALOX15 inhib | BRCT inh red
O=C(Nc1cccc(F)c1)N1CC2(CCNCC2)C1 | -1.7% | -1.5% | i | -0.8% | u | 0.5%
Oc1ccc(Cl)cc1Cc1ccccc1 | -0.6% | 17.4% | i | 34.0% | u | -1.5%
C#CCO | -2.0% | 0.6% | i | 15.7% | 0.5% | 0.0%
CC[n+]1c(-c2ccccc2)c2cc(N)ccc2c2ccc(N)cc21 | 2µM* | u | 79.4µM* | u | 10µM*! | u
CN(N=O)c1ccc(O)c(O)c1 | 0.398µM* | 10µM* | i | -6.9% | 15.8µM* | 6.31µM*
O=C(Oc1ccccc1)N1CCC2(CCN(Cc3nccs3)CC2)CC1 | -4.2% | -2.8% | i | 14.2% | 4.0% | -0.2%
CC[C@H](CO)NC(=O)[C@@H]1C=C2c3cccc4[nH]cc(c34)C[C@@H]2N(C)C1 | -4.4% | -2.6% | i | -13.5% | 7.0% | -2.6%
O=C(O)CN1CCN(CC(=O)O)CC(=O)[O][Hg][O]C(=O)C1 | -7.8%[11.4 µM] | 0.0%[15.4 µM] | i | -19.7%[11.5 µM] | 0.159µM* | -3.9%[15.4 µM]
CCNC(C)(C)[C@@H](SS)c1ccc(Br)cc1 | -6.5%[11.4 µM] | -0.2%[15.4 µM] | i | 2.6%[11.5 µM] | -12.3%[11.4 µM] | -0.1%[15.4 µM]
O=C(c1ccc2nc(-c3ccco3)c(-c3ccco3)nc2c1)N1CCC2(CC1)OCCO2 | u | -12.9% | i | u | 3.98µM* | -28.2%
CCC(COC(=O)c1cc(OC)c(OC)c(OC)c1)(c1ccccc1)N(C)C (centres undefined) | x | 1.1%[3.08 µM] | x | 31.6µM* | -15.2% | -2.9%
C[C@H](NC(C)(C)C)C(=O)c1cccc(Cl)c1 | -4.8%[25.6 µM] | -3.5%[34.4 µM] | i | 5.1%[25.7 µM] | 6.0%[25.6 µM] | -0.7%[34.4 µM]
Cc1nc2cc(C(=O)N3CCC4(CC3)OCCO4)ccc2n1-c1cccc(F)c1 | -2.7% | -0.3% | i | -5.1% | 2.6% | -1.5%
CC1CC2CC(=O)C3CCCN4CCCC2[C@]34C1 (some centres undefined) | x | -0.1% | x | u | -1.5% | 2.5%
CN1CCC[C@@H]1c1cccnc1.O=C(O)c1ccccc1O.O=C([OH2+])c1ccccc1O.O=C([OH2+])c1ccccc1O.[Mn] | -6.4%[11.4 µM] | -1.4%[15.4 µM] | i | -19.3%[11.5 µM] | -2.3%[11.4 µM] | -1.1%[15.4 µM]
N[C@H](CP(=O)(O)O)C(=O)O | 3.7% | 6.7% | i | 4.1% | 4.7% | -3.0%
O=C(O)[C@@H]1[C@H](C(=O)O)[C@]2(Cl)C(Cl)=C(Cl)[C@@]1(Cl)C2(Cl)Cl | 2µM* | -5.4%[15.4 µM] | i | u | 2.51µM* | -2.7%[15.4 µM]
[O]=[Cr](=[O])([OH])[O][Cr](=[O])(=[O])[OH] | 5.01µM*! | -2.9% | i | 18.0% | -0.1% | -3.0%
N[C@@H](CCCCP(=O)(O)O)C(=O)O | -4.1% | -1.2% | i | 11.3% | 10.1%[25.6 µM] | 0.3%
N#C/C(=C\c1ccc(O)c(O)c1)C(N)=S | -9.6% | 195.1% | i | 15.8µM*! | 3.98µM* | -0.3%
Oc1ccccc1O | -0.4% | -1.8% | i | -21.8% | 15.8µM* | -1.4%
CCCc1cc2c(n1CCO)C(C)C1CN(C(=O)c3ccccc3)C(C)(C(=O)OC)C21 (centres undefined) | -2.6% | 1.1% | i | -5.0% | x | 1.3%
Oc1cccc(Cl)c1Cl | -0.5% | -1.5% | i | 4.1% | -2.7% | -0.2%
C[C@H]1CC[C@@]2(NC1)O[C@@H]1C[C@@H]3[C@@H]4CC=C5C[C@@H](O)CC[C@]5(C)[C@@H]4CC[C@]3(C)[C@H]1[C@@H]2C | 7.5%[11.4 µM] | -1.3%[15.4 µM] | i | 12.5%[11.5 µM] | 29.6%[11.4 µM] | 2.6%[15.4 µM]
CC(C)=CCCC(C)C1CC[C@@]2(C)C3=C(CC[C@@]12C)C1(C)CCC(O)C(C)(C)C1CC3 (some centres undefined) | x | -2.0% | x | -5.7% | u | -1.4%
SMILES | DNA Pol III inh | BRCT PPI green | YjeE inh | ERK AVP inh | ALOX15 inhib | BRCT inh red
CN1CC=C(c2c[nH]c3ccccc23)CC1 | -12.4% | -2.0% | i | 1.4% | 0.631µM* | -0.9%
C=CCn1c(O)c(C(C)=Nc2ccc(N(CC)CC)cc2)c(=O)[nH]c1=O | -4.5% | 0.3% | i | -19.5% | -19.0% | -1.5%
O=C1Nc2ccccc2C2(CCN(CCc3ccc(C(F)(F)F)cc3)CC2)O1 | x | 0.3% | x | 15.8µM* | u | -1.3%
c1ccc2c(c1)Nc1ccccc1S2 | -1.4% | -1.2% | i | -3.4% | 6.31µM* | -0.1%
NC(=O)CI | -9.3% | -3.0% | i | 14.1% | 31.6µM* | -2.4%
Cc1cc(Cc2cc(C)c(N)cc2N)c(N)cc1N | -17.0%[11.4 µM] | -5.8%[15.4 µM] | i | -14.0%[11.5 µM] | u | -1.7%[15.4 µM]
N[C@]1(C(=O)O)CC[C@@H](C(=O)O)C1 | -0.8% | x | i | x | x | x
CC1(C)C(O)CC(=O)[C@]2(C)C1CC(=O)[C@]1(C)C2CC[C@@]2(C)C(c3ccoc3)OC(=O)C3O[C@@]321 (some centres undefined) | x | -4.4%[3.08 µM] | x | -0.1% | 4.6% | -0.3%
Oc1ccc(Cl)cc1Cc1cc(Cl)ccc1O | -2.3% | -3.4% | i | -6.3% | 12.6µM* | -0.8%
NCCc1cc(O)c(O)cc1O | x | 6.2%[3.08 µM] | x | u | u | -15.9%
C=CCn1c(O)c(C(C)=Nc2ccc(N(C)C)cc2)c(=O)[nH]c1=O | 0.1% | -2.3% | i | 12.6µM* | -20.4% | -0.8%
